Screening results from PubChem BioAssay.
ClpP mod: qHTS Assay for Activators of ClpP; ATP-dependent Clp protease proteolytic subunit (Bacillus subtilis (strain 168)), P80244; purified B. subtilis ClpP, FRET peptide cleavage, 20 min; Potency, µM (highest dose often 57.5 µM), for inactives: at the top dose activity change, negative = active; 1.9% of 340,000 active; active = well fitted falling curve with a large enough effect; inconclusive = small, poorly fitted or top-dose-only effect; inactive = no such curve, though single readings can be large or run the other way; note: the source files actives as falling curves though it sought activators and does not explain the sign; nearly all actives have a fitted effect of over 65% in size
Target sequence (P80244 whole entry, looked up): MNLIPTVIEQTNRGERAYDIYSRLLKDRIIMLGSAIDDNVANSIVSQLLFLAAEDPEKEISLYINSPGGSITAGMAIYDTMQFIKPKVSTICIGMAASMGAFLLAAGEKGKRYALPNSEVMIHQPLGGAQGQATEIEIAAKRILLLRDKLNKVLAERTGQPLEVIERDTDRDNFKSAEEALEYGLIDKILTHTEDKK
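FRET quenching reversal measured ClpP activation: 10 microg/mL B. subtilis ClpP at pH 8 with the FRET-FV decapeptide, read at 430 nm after 320 nm excitation. The 20-min minus 0-min signal was scaled between DMSO/no-enzyme wells and ADEP (5.8 microM final).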
Sfp PPTase inh: inhibitors of Bacillus subtilis Sfp phosphopantetheinyl transferase. Biochemical Sfp PPTase activity, qHTS. Potency, µM, for the others: largest response in the series, negative = inhibition, hits mostly inhibitors. AID 1490. 3.5% of 310,000 active;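 note: the enzyme is Sfp with the accession as filed and its product quenches rhodamine fluorescence; 0% = enzyme reaction without inhibitor and -100% = no enzyme wells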
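Sfp 15 nM + cpd, 15 min RT; start w/ rhodamine-CoA 5 uM, BHQ-2-YbbR 12.5 uM (final); 50 mM Hepes pH 7.6, 10 mM MgCl2, 0.01% NP-40, 0.01% BSA; read 525/598 nm at 0 and 30 min.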
PINK1 expr mod: PINK1 expression modulation | PINK1 immunofluorescence, high-content cytometry, 24 h | Potency, µM (doses to about 76.6 µM), without a hit: top-dose activation (PINK1 increase), actives largely listed as activators | 0.2% of 410,000 active; active = well fitted activation curve with a large enough effect; inconclusive = small, poorly fitted or top-dose-only effect; cell line not stated here; note: % of control where 0% means no effect; nearly all actives have a fitted effect of over 65% in size
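Compound titrations (5 concentrations, 24 h) on a stable cell line; DMSO and CCCP controls. Endpoint: fixed-cell PINK1 immunofluorescence with mitochondrial, cell and nuclear markers, scanned by microplate cytometer.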
Epigenetic derep: epigenetic control regulation, reporter derepression | murine LDR cells, GFP reporter derepression, 30 h | Potency, µM (highest dose often 53.9 µM), for inactives: at the top dose GFP activation, usual class: activators | 0.2% of 280,000 active | AID 1865; note: % of control where 0% means no effect; nearly all actives have a fitted effect of over 60% in size
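GFP-positive cell count by laser-scanning cytometry (objects 20–120 um) after 30 h, 37 C compound exposure of murine LDR cells; reporter is CMV-GFP integrated at a silenced locus, inducible by HDAC or DNMT inhibitors.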
VP16 counter: inhibits Gal4-VP16 luciferase reporter, ROR gamma counter-screen; Drosophila S2 Gal4-VP16 UAS-luciferase, luminescence, 20 h; Potency, µM (highest dose often 53.6 µM), for the others: top-dose activity, negative = inhibition, usual class: inhibitors; 3.5% of 310,000 active;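 note: Gal4-VP16 expression switched on by copper sulfate through the metallothionein promoter; % is set by controls: 0 for no effect and ±100 for the full control effect; nearly all actives have a fitted effect of over 50% in size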
RORg inh: ROR gamma (mouse) transcription inhibition. Drosophila S2 Gal4-RORgamma UAS-luciferase reporter, 20 h. Potency, µM (top dose mostly 53.6 µM), without a hit: at the top dose activity change, negative = inhibition, hits mostly inhibitors. 5.4% of 310,000 active. P51450; note: % is set by controls: 0 for no effect and ±100 for the full control effect; nearly all actives have a fitted effect of over 60% in size
Target sequence (P51450 whole entry, looked up, the tested form may be a part): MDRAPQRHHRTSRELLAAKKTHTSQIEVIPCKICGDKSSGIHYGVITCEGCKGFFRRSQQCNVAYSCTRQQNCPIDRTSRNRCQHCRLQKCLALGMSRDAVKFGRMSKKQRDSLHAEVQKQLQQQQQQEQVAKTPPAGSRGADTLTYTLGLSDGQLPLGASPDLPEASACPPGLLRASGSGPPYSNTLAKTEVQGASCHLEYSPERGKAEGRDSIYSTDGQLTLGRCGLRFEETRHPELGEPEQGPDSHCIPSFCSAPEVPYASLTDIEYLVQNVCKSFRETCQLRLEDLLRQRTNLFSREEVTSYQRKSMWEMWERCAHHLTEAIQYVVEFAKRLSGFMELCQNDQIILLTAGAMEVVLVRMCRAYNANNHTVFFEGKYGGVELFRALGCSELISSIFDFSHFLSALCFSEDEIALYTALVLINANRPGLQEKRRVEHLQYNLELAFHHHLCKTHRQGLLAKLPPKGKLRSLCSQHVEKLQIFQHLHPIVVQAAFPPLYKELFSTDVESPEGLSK
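Read-out: Photinus luciferase luminescence; inhibitors lower reporter signal. Insect Schneider cells with Gal4-ROR gamma fusion under metallothionein promoter, UAS reporter; 700 uM final copper sulfate induction, 20 hr, ambient temperature.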
The depositor's hits bear a star; ? = inconclusive; / = not tested or not shown; [ ] = dose if it differs, or a comment. Rows were chosen to be rich in hits. Some 8.1% of all compounds tested hit in one or more screens of this group. Unless noted, calls come from the whole dose curve; as a rule, active = well fitted curve in the direction sought with a large enough effect; inconclusive = small, poorly fitted or top-dose-only effect, or another doubt; inactive = no such curve, though single readings can be large; an effect the other way counts as inactive or inconclusive. Potency is the fitted concentration of half-maximal effect.

SMILES | ClpP mod | Sfp PPTase inh | PINK1 expr mod | Epigenetic derep | VP16 counter | RORg inh
Cc1cc(C)cc(N2CC(c3nnc(NC(=O)c4ccco4)s3)CC2=O)c1 (stereo not drawn) | -1.7% | / | -1.2% | 0.0% | / | /
Cc1ccc(CNC(=O)CC(C)S(=O)(=O)c2ccc3c(c2)NC(=O)CO3)cc1 (stereo not drawn) | -0.4% | 9.6% | -0.6% | / | 3.3% | 10.7%
CC(NC(=O)/C(C#N)=C/c1ccco1)c1ccccc1 (stereo not drawn) | / | 50.1µM* | -0.7% | -1.1% | ? | -9.1%
O=C(CN1C(=O)c2ccccc2S1(=O)=O)c1ccc(F)cc1 | -0.5% | 8.1% | 1.1% | 1.4% | 5.01µM* | 7.94µM*
COc1ccc(C(=O)NC(=S)NCc2ccccc2)cc1 | -1.0% | -3.2% | 4.1% | -1.2% | 22.4µM* | 7.08µM*
CC[C@H](C)[C@H](NC(=O)[C@H](Cc1ccc(O)cc1)NC(=O)[C@@H](NC(=O)[C@@H](N)CCCN=C(N)N)C(C)C)C(=O)N[C@@H](Cc1cnc[nH]1)C(=O)N1CCC[C@H]1C(=O)N[C@@H](Cc1ccccc1)C(=O)O | / | 1.1% | / | / | -5.3% | 1.6%
CC1Cc2ccccc2N1C(=S)NC(=O)c1ccc(Cl)cc1Cl (stereo not drawn) | 1.6% | 23.2% | -0.5% | 0.0% | 0.708µM* | 0.355µM*
Cc1sc2ncnc(NCC(O)c3ccccc3)c2c1C (stereo not drawn) | / | 6.3% | -0.9% | / | 15.8µM* | ?
COc1ccc2c(CNCc3ccco3)c(C(=O)O)n(Cc3ccc(F)cc3Cl)c2c1 | -16.6% | / | 0.7% | 6.8% | / | /
CC1(C)CC(=O)C2=C(C1)Nc1ccccc1NC2c1cccnc1 (stereo not drawn) | -4.1% | 6.3% | -0.4% | -1.1% | -1.1% | 21.8%
COc1ccc(-c2cc(C(F)(F)F)nc(SCCC(=O)Nc3ccc(F)cc3F)n2)cc1 | ? | / | 11.6% | 0.0% | / | /
NC(=O)NC(N)=O | / | / | / | / | 6.7% | -17.8%
COc1ccccc1C(=O)NC(=S)/C=C1/N(C)c2ccccc2C1(C)C | -1.7% | ? | 4.9% | 0.1% | 2.9% | 3.5%
CC(C)(C)NC(=O)c1ccc2c(c1)N(CC(=O)N1CCCC1)C(=O)C(C)(C)O2 | -2.1% | 13.5% | 3.0% | / | 15.9% | 0.631µM*
CC1CCc2nc(NC(=O)C3COc4ccccc4O3)sc2C1 (stereo not drawn) | 0.0% | -4.4% | 1.4% | 0.0% | 10µM* | ?
O=C(O)c1cc(Nc2cc(Cl)c3nonc3c2[N+](=O)[O-])ccc1O | 2.8% | 44.7µM* | 2.9% | / | ? | -26.8%
CC(C)Cn1c2c(c(O)c(C(=O)Nc3ncccc3O)c1=O)CCCC2 | 2.1% | -13.9% | -2.2% | 6.3% | 14.1µM* | ?
Cc1ccc(-n2c(O)c(C=NCc3ccccn3)c3ccccc3c2=O)cc1C | -7.9% | 7.0% | 1.9% | 0.0% | 22.4µM* | 10µM*
CC(C)C[C@H](NC(=O)CN(C)C(=O)[C@H](Cc1ccccc1)NC(=O)[C@H](Cc1ccccc1)NC(=O)[C@H](CCC(N)=O)NC(=O)[C@H](CCC(N)=O)NC(=O)[C@@H]1CCCN1C(=O)[C@H](CCCCN)NC(=O)[C@@H]1CCCN1C(=O)[C@@H](N)CCCN=C(N)N)C(=O)N[C@@H](CCS(C)(=O)=O)C(N)=O | / | 3.9% | / | / | 4.5% | -3.0%
NS(=O)(=O)c1ccc(N2N=C(c3ccccc3)CC2c2cccc(F)c2)cc1 (stereo not drawn) | ? | 1.8% | -3.7% | 10.4% | -14.3% | 38.0%
CCOc1ccccc1NC(=O)Cn1c(=O)n(Cc2cccs2)c(=O)c2cccnc21 | -9.6% | / | 0.0% | 4.6% | / | /
Cc1[nH]c(-c2ccccn2)nc(=S)c1Cl | / | 39.8µM* | 0.4% | 4.2% | ? | 10µM*
OCC[n+]1ccc(/C=C/c2c[nH]c3ccccc23)cc1 | 1.3% | -10.9% | 39.8µM* | 1.9% | 6.3% | 29.8%
CC1Cn2c(C(=O)NCc3ccccc3Cl)cc3cccc(c32)S1 (stereo not drawn) | 28.2µM* | / | 5.8% | -2.6% | / | /
CO/N=C(/C)CCC(=O)OC[C@@H]1O[C@H](C#Cc2ccccc2)C=C[C@@H]1Oc1ccc(C)cc1 | / | ? | / | 0.0%[10.1 µM] | 6.3%[10 µM] | -7.9%[10 µM]
SMILES | ClpP mod | Sfp PPTase inh | PINK1 expr mod | Epigenetic derep | VP16 counter | RORg inh
CCN(CC)c1ccc(NC(=S)Nc2ccc(F)cc2)cc1 | / | 44.7µM* | ? | 1.3% | ? | 8.91µM*
CCOC(=O)c1ccc(NC(=S)N2CCCC(C)C2)cc1 (stereo not drawn) | / | 2.4% | 2.9% | -0.1% | ? | 12.6µM*
COc1cccc(N(CC(=O)NCCSCc2ccco2)S(=O)(=O)c2ccccc2)c1 | / | -6.8% | -1.7% | / | -10.4% | 29.5%
CCOC(=O)OCC1OC(C#Cc2ccccc2)C=CC1Oc1cccc(N(C)C)c1 (stereo not drawn) | / | -5.0% | / | 0.0%[10.1 µM] | -2.8%[10 µM] | -17.4%[10 µM]
CC(C)c1ccc2c(c1)CC[C@@H]1[C@@](C)(CN)CCC[C@]21C | / | -8.2% | / | -1.4% | -10.9% | -4.3%
CCSc1nc(-c2ccc(OC)cc2)ccc1C#N | 28.2µM* | -17.9% | -0.1% | 0.9% | 1.8% | 3.5%
O=S(=O)(Cc1ccccc1)C1CCCCC1O (stereo not drawn) | 14.1µM* | 17.3% | 0.7% | -1.1% | 0.1% | 2.1%
CCOc1ccc(C(=O)NC(=S)NC2CCCC2)cc1[N+](=O)[O-] | -1.6% | -13.6% | 3.1% | 5.8% | 15.8µM* | 5.01µM*
O=C(NC1CCCCC1)N1CCN(c2nc(-c3ccccc3)cs2)CC1 | -7.2% | -10.2% | -0.8% | -0.1% | ? | 11.2µM*
COc1ccccc1C(=O)NC(=Nc1nc2ccccc2o1)NC(=O)c1ccccc1OC | / | -4.4% | ? | 3.3% | ? | 0.794µM*
CCOC(=O)N1CCN(C(=O)c2cc(-c3ccc(OCC)cc3)nc3ccccc23)CC1 | 28.2µM* | -10.8% | -1.0%[38.3 µM] | -1.0% | ? | -23.2%
Cc1ccc(C(=O)OCC(=O)NC(C)c2ccccc2)s1 (stereo not drawn) | / | / | 2.3% | / | / | /
COc1ccc(-c2cc(C(F)(F)F)nc(SCCC(=O)Nc3ccc(O)cc3)n2)cc1 | -3.1% | / | 2.8% | 0.8% | / | /
Cc1cccc(CSCCNC(=O)Nc2ccccc2)c1 | -1.0% | 12.2% | 3.5% | -6.4% | -2.4% | -3.2%
COc1ccc(S(=O)(=O)N2CCCCC2)cc1NC(=O)CNc1ccccc1C(C)=O | -9.5% | / | -1.1% | / | / | /
CCc1nnc(NC(=O)c2ccccc2NC(=O)C2CCN(C(=O)c3ccco3)CC2)s1 | -11.5% | / | 5.7% | / | / | /
COc1cccc(N2C(=O)C(CC(=O)Nc3ccc(F)cc3)N(CCC3=CCCCC3)C2=O)c1 (stereo not drawn) | -3.6% | / | 3.1% | -2.3% | / | /
COc1ccc(-c2cc(C(=O)N3CC(C)CC(C)C3)c3ccccc3n2)cc1 (stereo not drawn) | 28.2µM* | / | 3.3% | / | / | /
CCn1c(SCC(=O)Nc2ccc(-c3nc4ccc(C)cc4s3)cc2)nnc1-c1ccccc1 | / | -17.4% | / | 4.0% | 17.8µM* | 11.2µM*
CC1=Nc2cc(C(=O)NC(C)C)ccc2Sc2ccc(C)cc21 | 0.3% | / | 9.1% | 1.4% | / | /
Cc1ccc(-c2cn3c(n2)sc2cc(C(=O)NC4CCCCCC4)ccc23)cc1 | -12.9% | / | 0.6% | 1.4% | / | /
COc1ccc2cnoc(=O)c2c1OC | / | 11.2% | / | -1.1% | 2.1% | -6.9%
O=C(NCCCCNC(=O)c1ccccn1)c1ccccn1 | -2.0% | 79.4µM* | 0.5% | 0.0% | -2.1% | 4.0%
CN(Cc1nc(Cc2ccccc2F)no1)[C@@H]1CS(=O)(=O)C[C@H]1O | -0.7% | 8.5% | 0.1% | -0.2% | -0.8% | 1.9%
